Lassa entry inh: Lassa virus entry inhibition; hit rate 1.2% among 300,000; Lassa virus pseudotype entry inhibition, cell reporter; Potency, µM (doses to about 37.9 µM), inactives show at the highest dose activity change, negative = inhibition, usual class: inhibitors; calls by dose curve; tested in HEK293 cells; note: potency is the fitted concentration of half-maximal effect; nearly all actives have a fitted effect of over 50% in size
VACV mCherry inh: vaccinia inhibition (mCherry reporter); Vaccinia virus mCherry reporter infection, fluorescence; Potency, µM (highest dose often 36.5 µM), for the others: top-dose activity change, negative = inhibition, usual class: inhibitors; hit rate 0.63% among 310,000; calls by dose curve; tested in A549 cells; note: potency is the fitted concentration of half-maximal effect; nearly all actives have a fitted effect of over 35% in size
VACV Venus inh: vaccinia inhibition (Venus reporter); Vaccinia virus Venus reporter expression, fluorescence; Potency, µM (doses to about 36.5 µM), inactives show at the highest dose activity change, negative = inhibition, actives largely listed as inhibitors; hit rate 0.46% among 330,000; AID 720580; calls by dose curve; tested in A549 cells; note: potency is the fitted concentration of half-maximal effect; nearly all actives have a fitted effect of over 30% in size
MARV entry inh: inhibitors of Marburg virus binding or cell entry | Marburg virus pseudotyped entry inhibition, cell reporter | Potency, µM (highest dose often 37.8 µM), without a hit: at the highest dose activity change, negative = inhibition, hits mostly inhibitors | hit rate 1.8% among 300,000 | AID 540276; calls by dose curve; tested in HEK293 cells; note: potency is the fitted concentration of half-maximal effect
HCMV inh: inhibitors of human cytomegalovirus; HFF cells, HCMV-luciferase reporter, 72 h; hits give low values; activity change, negative = inhibition, % at 57.5 µM; hit rate 4.5% among 410,000; AID 1259415; in the data active = activity change below about -60%; inconclusive = no clear call, values can overlap the other calls; inactive = above about -39%
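Compounds were evaluated in HFFs infected with an HCMV luciferase reporter virus (MOI 1 PFU/cell). Luciferase in lysates collected 72 h post infection served as the replication measure.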
FMDV antiviral: foot and mouth disease virus antiviral activity. AID 1159524. FMDV antiviral cell-based qHTS. Potency, µM (highest dose often 57.9 µM), inactives show at the top dose activity change, negative = inhibition, hits mostly inhibitors. hit rate 1.2% among 410,000; calls by dose curve; tested in HEK293T cells; note: read-out not given here; potency is the fitted concentration of half-maximal effect; nearly all actives have a fitted effect of over 45% in size
* marks the source's active call; other numbers are inactive results; i = inactive; ? = inconclusive; / = no result given; [ ] = dose if it differs, or a comment. Sampled rows, rich in hits. Any-hit rate of the full collection: about 6.5%. % is set by controls: 0 for no effect and ±100 for the full control effect.

SMILES	Lassa entry inh	VACV mCherry inh	VACV Venus inh	MARV entry inh	HCMV inh	FMDV antiviral
Cc1ccc2scc(N3CCCC(C)C3)c(=O)c2c1 (configuration not stated)	?	-16%	-11%	/	-28	-15%
O=C(O)Cc1ccc2sc(-c3ccccc3)nc2c1	15%	-3%	-22%	30%	10	16%
COc1cc(C2c3cc4c(cc3OC(Nc3ccc(C(=O)O)cc3)C2C)OCO4)cc(OC)c1OC (configuration not stated)	?	?	?	?	-60*	-18%
CN(C)S(=O)(=O)c1cccc(NC(=O)c2ccc(Sc3nncn3C)c([N+](=O)[O-])c2)c1	/	/	/	/	-38	-5%
C=CCc1ccccc1OCc1nc2ccc(C)cc2[nH]1	-23%[46.1 µM]	5%	14%	-9%[46.1 µM]	-25	-15%
COc1cc(/C=C2/C(=O)ON=C2c2ccccc2)ccc1O	0%	-4%	-7%	-4%	2	?
CC(C)Oc1cccc(Nc2nccc3c2cc(-c2ccc(C(=O)N(C)C)cc2)n3C)c1	/	/	/	/	23	/
COc1cc2c(CCNC(C)=O)c[nH]c2cc1Cl	0%	-14%	-9%	?	-92*	-14%
Cc1nn(Cc2ccccc2)c(C)c1C=C1C(=O)NC(=S)NC1=O	2%	i	-3%	-9%	-1	14µM*
CCOC(=O)C1C(=O)C=C(c2ccccc2)CC1c1ccccc1 (configuration not stated)	?	i	1%	?	-31	0%
O=C(O)c1ccc(NC2=C(Cl)C(=O)c3ccccc3C2=O)cc1	/	/	/	/	?	25µM*
CC(C)c1ccc(OCc2ccc(C(=O)O)o2)cc1	3.5µM*	-14%	6%	3.7µM*	-10	10µM*
CCN(CC)c1ccc(-c2nnc(SCC(=O)N(CCOC)c3c(N)n(CC(C)C)c(=O)[nH]c3=O)o2)cc1	-8%[46.1 µM]	8.9µM*	?	?	-20	7%
CCOC(=O)c1cnc2c(ccc3ccccc32)c1Nc1ccc(OC)cc1OC	?	-19%	-18%	?	-3	-2%
COCCN1C(=O)N(c2cccc(OC)c2)C(=O)C1CC(=O)Nc1ccccc1 (configuration not stated)	-12%[46.1 µM]	0%	-2%	?	22	-5%
CNC(=S)N1N=C(c2ccc(C)cc2)CC1c1ccc(Br)cc1 (configuration not stated)	?	/	/	?	7	15%
C=CCN1C(=O)C(O)(CC(=O)c2ccco2)c2cc(Br)ccc21 (configuration not stated)	/	-24%	-7%	/	-82*	-17%
Cc1ccc(C(=O)Nc2ncc(C)s2)s1	5µM*	-16%	-15%	2.8µM*	1	-10%
O=C1CSc2ccc(C(=O)N3CCCCC3)cc2N1	/	i	-9%	/	-68*	-16%
Cn1c(SCC2CCCO2)nnc1C1CCN(Cc2ccccc2O)CC1 (configuration not stated)	/	-7%	0%	/	/	-16%
O=C(NCCC1=CCCCC1)c1cc(S(=O)(=O)N2CCOCC2)c(Cl)cc1Cl	-8%	-5%	-22%	28%	-6	-19%
N#C/C(=N\Nc1ccc(Cl)cc1)C(N)=S	?	?	-9%	?	-92*	-20%
COC(=O)c1sc2nc(CN3CCN(c4ccc(OC)cc4)CC3)[nH]c(=O)c2c1C	-15%	-13%	3%	-5%	-80*	-3%
CNC(=O)[C@H]1O[C@@H](n2cnc3c(N)ncnc32)[C@H](O)[C@@H]1O	/	-18%	-8%	/	/	-13%
CCCCCCCC(=O)N/N=C/c1ccc([N+](=O)[O-])o1	/	/	/	/	?	-15%
CCCc1c(C(=O)N/N=C(\CC)c2ccccc2)nnn1-c1nonc1N	/	-8%	-3%	/	-63*	-16%
COc1ccc(-n2c(/C=C3/C(=O)Nc4ccccc43)nc3ccccc3c2=O)cc1	?	i	-6%	?	?	?
CN1CCN(CCCNC(=O)Cn2c(-c3cccs3)cc3cc(Cl)ccc32)CC1	-23%[46.1 µM]	-9%	-13%	/	-69*	-13%
Cc1ccc(Nc2nc(NCc3ccco3)nc3nccnc23)c(C)c1	/	-7%	-5%	/	/	/
